For assay [1], the target named is Cytochrome P450 3A4 (Homo sapiens) (UniProt P08684). Nature of the assay: qHTS Assay for Activators of Cytochrome P450 3A4 (AID 885). Also: nearly all actives have a fitted effect of over 65% in size. The settings on record: recombinant CYP3A4, Luciferin-PPXE luminescence, 60 min; series mostly up to 57.1 µM. On the procedure:
(§1) NIH Molecular Libraries Screening Centers Network [MLSCN]
(§2) NIH Chemical Genomics Center [NCGC]
The P450 gene superfamily is involved in the metabolism and clearance of xenobiotics. This assay used human CYP3A4 to measure the dealkylation of luciferin-6' phenylpiperazinylyl (Luciferin-PPXE; […]) to luciferin. The luciferin is then measured by luminescence after the addition of a luciferase detection reagent. Luciferin-PPXE concentration in the assay was equal to its KM for CYP3A4. Inhibitors and some substrates limit the production of luciferin, and decrease measured luminescence; activators increase the production of luciferin and luminescence.
(§3) NCGC Assay Protocol Summary:
Two uL of enzyme and substrate mix (final concentrations: 20nM CYP3A4, 25uM Luciferin-PPXE, 200mM KPO4) were dispensed into a white, solid bottom 1536-well microtiter plate. 23nL of compound was transferred by a pin tool. The plate was incubated at RT for 10 min. Two uL of an NADPH regeneration solution (Promega supplied reagent) was dispensed and the reaction was allowed to continue for 60 min at RT. Then the reaction was stopped by reconstituted luciferin detection buffer. After another 20 min of incubation the plate was read on the ViewLux (Perkin Elmer) at 60 sec exposure and 2x2 binning. This protocol was carried out with Promega-Glo reagents and further information can be found at http://www.promega.com/tbs/tb325/tb325.pdf. Data were normalized to the to AC100 inhibition (57 uM ketoconazole).
Keywords: P450, CYP2D6, Luciferase, MLSMR, MLSCN, NIH Roadmap, qHTS, NCGC

Assay [2] in a line: Cellular Toxicity (caspase-3) H-4-II-E (AID 663).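 Also: cells exposed to compound for 16 hr before readout.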 As to conditions: H-4-II-E rat hepatoma, scaled: DMSO 0%, 100 µM tamoxifen 100%; series mostly up to 92.2 µM. The method, boiled down:
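Rat hepatoma H-4-II-E cells (1500/well) plated 5 hr, then exposed to compound titrations for 16 hr at 37 °C. Caspase-Glo 3/7 luminescence read after 20 min at RT; data normalized to DMSO and 100 uM tamoxifen, AC50 from Hill fits.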

A short description of assay [3]: Cellular Toxicity (caspase-3) Hek293 (AID 664).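 Also: cells exposed to compound for 16 h at 37 °C before readout.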 The settings on record: HEK293 caspase-3 activation, DMSO = 0%, 100 µM tamoxifen = 100%; series mostly up to 92.2 µM.
From the text: as §2, §1
(§4) National Institutes of Environmental Health Sciences [NIEHS]
(§5) National Toxicology Program [NTP]
We have developed a 1536-well cell-based assay for quantitative high throughput screening (qHTS) against a number of cell lines to determine in vitro caspase 3/7 of small molecules. This particular assay uses the Hek 293 cell line which is derived from human embryonic kidney cells.
as §3
The Caspase-Glo 3/7 assay (Promega) is a homogeneous method to measure caspase-3 and caspase-7 activities in cultured cells. The quantitation of caspase 3/7 activity is based on the cleavage of a peptide-aminoluciferin substrate. After caspase cleaves the substrate the free aminoluciferin is liberated and serves as the substrate of luciferase, which generates the light. The luminescent signal is proportional to amount of caspase 3/7 activity present.
(§6) Using the Caspase-Glo 3/7 assay, the amount of caspase 3/7 activity was measured in the Hek 293 cell line with complete culture medium following compound treatment for 16 hours. The assay was performed in opaque white 1536-well plates. In the screen, tamoxifen and doxorubicin were used as positive controls. Library compounds were measured for their ability to cause the activation of caspase 3/7 in the cell line, as reflected by an increase in luminescence signal, in a concentration-dependent manner. Data were normalized to the controls for basal activity (DMSO only) and 100% stimulation (100 uM tamoxifen). AC50 values were determined from concentration-response data modeled with the standard Hill equation.
qHTS protocol for caspase 3/7 assay in Hek 293 cells
(§7) [Step] [Parameter] [Value] [Description]
(§8) 2. Time; 5 hr; 37 °C incubation
4. Controls; 23 nL; Tamoxifen 0.23 uM to 100 uM & Doxorubicin 7.0 pM to 100 uM
5. Time; 16 hr; 37 °C incubation
6. […]
(§9) 8. Detection; Luminescence; Viewlux plate reader
Keywords: caspase 3/7, apoptosis, Hek 293 cell line, luminescence, NTPHTS, NTPHTS_NCGC, NIEHS, EPA, DSSTox, MLSMR, MLSCN, NIH Roadmap, qHTS, NCGC

Assay [4] can be described thus: Cellular Toxicity (caspase-3) N2a (AID 665).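 Also: compound exposure lasted 16 h at 37 °C before readout.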 As to conditions: N2a cells, luminescence, normalized: DMSO 0%, 10 µM staurosporine 100%; series mostly up to 92.2 µM. The essentials: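 Plated mouse neuroblastoma N2a cells received titrated compounds for 16 h in complete medium. Caspase activity was then detected with a peptide-aminoluciferin luminescent reagent.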
The nature of assay [5]: Cellular Toxicity (caspase-3) NIH 3T3 (AID 666).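 Also: caspase signal read after 16 h compound exposure; 0% = DMSO basal and 100% = 100 µM tamoxifen stimulation.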 As to conditions: NIH 3T3 caspase-3 activation, apoptosis/toxicity, 0% DMSO, 100% is 100 µM tamoxifen; series mostly up to 92.2 µM. The method, boiled down:
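Concentration-response qHTS in NIH 3T3 mouse fibroblasts scores caspase-3/7 activation as rising luminescence after 16 hr compound exposure. Signals are scaled between DMSO-only and 100 uM tamoxifen.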

Assay [6] in a line: Cellular Toxicity (caspase-3) Renal Proximal Tubule (AID 667).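 Also: cells exposed to compound for 16 hours at 37 °C before detection.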 As to conditions: renal proximal tubule cells, primary cells freshly taken from rat, solvent-only wells 0%, staurosporine 100%; series mostly up to 91.7 µM.
From the text: as §2, §1, §4, §5
We have developed a 1536-well cell-based assay for quantitative high throughput screening (qHTS) against a number of cell lines to determine in vitro caspase 3/7 activity of small molecules. This particular assay uses the primary kidney proximal tubule cells freshly isolated from rat.
as §3
The Caspase-Glo 3/7 assay (Promega) is a homogeneous method to measure caspase-3 and caspase-7 activities in cultured cells. The quantitation of caspase 3/7 activity is based on the cleavage of a peptide-aminoluciferin substrate. After caspase cleaves the substrate the free aminoluciferin is liberated and serves as the substrate of luciferase, which generates the light. The luminescent signal is proportional to the amount of caspase 3/7 activity present.
as §6, with “rat kidney proximal tubule cells” for “Hek 293 cell line”, “staurosporine” for “tamoxifen”, “(10” for “(100”, “staurosporine).” for “tamoxifen).”
qHTS protocol for caspase 3/7 assay in rat kidney proximal tubule cells
as §7
1. Reagent; 5 uL; 1000 rat kidney proximal tubule cells/well
as §8
4. […]
as §9
Keywords: caspase 3/7, apoptosis, rat kidney proximal tubule cells, luminescence, NTPHTS, NTPHTS_NCGC, NIEHS, EPA, DSSTox, MLSMR, MLSCN, NIH Roadmap, qHTS, NCGC

Assay [7] has as its target Cytochrome P450 3A4 (Homo sapiens) (UniProt P08684). Nature of the assay: qHTS Assay for Inhibitors and Substrates of Cytochrome P450 3A4 (AID 884). Also: nearly all actives have a fitted effect of over 50% in size. Also: potency is read from the fitted curve at half-maximal effect. As to conditions: recombinant CYP3A4, Luciferin-PPXE luminescence; series mostly up to 57.1 µM. The essentials: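 20 nM human CYP3A4 with 25 uM Luciferin-PPXE (at KM) in 200 mM KPO4, preincubated 10 min with compound; NADPH regeneration started a 60 min RT reaction. Luciferin detected by luminescence, normalized to 57 uM ketoconazole as full inhibition.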
(In general: qHTS replaces the single test concentration by a dilution series.)

Assay [8] concerns the target Cytochrome P450 2C9 (Homo sapiens) (UniProt P11712). Nature of the assay: qHTS Assay for Inhibitors and Substrates of Cytochrome P450 2C9 (AID 883). Also: % is scaled to controls: 0 for no effect and ±100 for the full control effect; nearly all actives have a fitted effect of over 60% in size. As to conditions: recombinant CYP2C9, luciferin-H luminescence, 60 min; series mostly up to 57.1 µM. The method, boiled down:
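Human CYP2C9 (10nM) with Luciferin-H at 100uM (its KM) in 25mM KPO4; compound preincubated 10 min at 37C, then NADPH regeneration for 60 min at 37C. Luciferin read by luminescence after detection reagent; normalized to 57uM sulphaphenazole as full inhibition.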

Assay [9] addresses Cytochrome P450 2C19 (Homo sapiens) (UniProt P33261). Nature of the assay: qHTS Assay for Inhibitors and Substrates of Cytochrome P450 2C19 (AID 899). Also: potency is read from the fitted curve at half-maximal effect; nearly all actives have a fitted effect of over 60% in size. As to conditions: recombinant CYP2C19, luciferin-H EGE luminescence. The essentials: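 5 nM human CYP2C19 with 10uM Luciferin-H EGE (at KM) in 50mM KPO4, compound preincubated 10 min at 37C, then NADPH regeneration for 60 min at 37C. Luciferin read by luminescence after detection reagent; normalized to 57uM ketoconazole as full inhibition.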

For assay [10], the target named is Guanine nucleotide-binding protein G(i) subunit alpha-1 (Homo sapiens) (UniProt P63096). The assay can be described thus: qHTS Assay for Inhibitors of RGS12 GoLoco Motif Activity (Green Fluorophore) (AID 879).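 Also: 0% = labeled peptide with Gαi1 and full inhibition = labeled peptide alone without protein; negative values mean loss of peptide binding seen as reduced polarization.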 As to conditions: Galphai1/FITC-RGS12 GoLoco peptide, fluorescence polarization; series mostly up to 57.1 µM. The essentials: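 Fluorescence polarization assay: 50 nM Gαi1 with 10 nM FITC-labeled RGS12 GoLoco peptide in 10 mM Tris pH 7.5, 150 mM NaCl, 0.1 mM GDP, 0.05% NP40, 10 min at room temperature with compound.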

The structures appear in SMILES notation. Unmarked numbers belong to inactive results. Results filed as inconclusive are left out. The source made the active and inactive calls. Calls follow the shape of the dose curve; as a rule, active = well fitted curve in the direction sought with a large enough effect; inconclusive = small, poorly fitted or top-dose-only effect, or another doubt; inactive = no such curve, though single readings can be large; an effect the other way counts as inactive or inconclusive.

Cytochrome P450 3A4 (Homo sapiens), sequence (P08684 whole entry, looked up): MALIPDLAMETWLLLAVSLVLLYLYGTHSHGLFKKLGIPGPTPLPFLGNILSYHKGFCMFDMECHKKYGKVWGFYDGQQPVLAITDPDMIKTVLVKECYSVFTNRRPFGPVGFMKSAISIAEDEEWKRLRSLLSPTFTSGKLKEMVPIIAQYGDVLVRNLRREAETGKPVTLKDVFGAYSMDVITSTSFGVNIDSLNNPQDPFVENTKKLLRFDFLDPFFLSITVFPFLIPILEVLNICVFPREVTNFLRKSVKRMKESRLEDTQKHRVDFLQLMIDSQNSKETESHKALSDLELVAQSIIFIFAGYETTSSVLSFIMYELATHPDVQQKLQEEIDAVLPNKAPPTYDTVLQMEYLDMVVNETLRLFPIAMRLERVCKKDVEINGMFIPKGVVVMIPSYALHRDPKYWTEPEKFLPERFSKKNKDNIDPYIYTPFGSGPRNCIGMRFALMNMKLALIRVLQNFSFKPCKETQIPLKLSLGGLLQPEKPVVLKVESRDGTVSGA
Cytochrome P450 2C19 (Homo sapiens), sequence (P33261 whole entry, looked up): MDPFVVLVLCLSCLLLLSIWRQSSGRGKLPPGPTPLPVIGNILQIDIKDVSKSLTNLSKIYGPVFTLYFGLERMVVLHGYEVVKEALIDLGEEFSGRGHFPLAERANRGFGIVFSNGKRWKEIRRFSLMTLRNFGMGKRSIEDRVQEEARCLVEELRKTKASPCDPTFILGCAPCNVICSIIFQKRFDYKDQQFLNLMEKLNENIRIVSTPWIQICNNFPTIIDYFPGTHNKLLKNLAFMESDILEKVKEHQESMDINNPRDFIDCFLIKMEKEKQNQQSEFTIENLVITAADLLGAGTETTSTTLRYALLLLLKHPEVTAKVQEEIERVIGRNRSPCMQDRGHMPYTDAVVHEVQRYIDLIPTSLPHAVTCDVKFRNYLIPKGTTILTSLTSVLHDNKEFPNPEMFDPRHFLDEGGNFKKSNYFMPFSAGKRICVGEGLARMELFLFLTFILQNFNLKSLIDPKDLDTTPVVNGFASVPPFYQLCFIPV
Cytochrome P450 2C9 (Homo sapiens), sequence (P11712 whole entry, looked up): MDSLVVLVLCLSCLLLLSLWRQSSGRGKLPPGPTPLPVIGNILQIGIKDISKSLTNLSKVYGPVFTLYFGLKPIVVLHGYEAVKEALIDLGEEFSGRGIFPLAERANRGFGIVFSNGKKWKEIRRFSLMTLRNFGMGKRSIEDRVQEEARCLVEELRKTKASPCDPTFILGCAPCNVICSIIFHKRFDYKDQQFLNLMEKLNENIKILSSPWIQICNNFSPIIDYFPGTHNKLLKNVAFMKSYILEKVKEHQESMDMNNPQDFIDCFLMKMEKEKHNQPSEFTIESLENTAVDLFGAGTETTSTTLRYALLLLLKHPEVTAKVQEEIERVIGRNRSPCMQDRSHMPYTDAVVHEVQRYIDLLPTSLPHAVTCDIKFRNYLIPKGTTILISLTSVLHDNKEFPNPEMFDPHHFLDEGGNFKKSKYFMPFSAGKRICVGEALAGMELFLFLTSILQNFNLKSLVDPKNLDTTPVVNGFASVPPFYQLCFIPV
Guanine nucleotide-binding protein G(i) subunit alpha-1 (Homo sapiens), sequence (P63096 whole entry, looked up): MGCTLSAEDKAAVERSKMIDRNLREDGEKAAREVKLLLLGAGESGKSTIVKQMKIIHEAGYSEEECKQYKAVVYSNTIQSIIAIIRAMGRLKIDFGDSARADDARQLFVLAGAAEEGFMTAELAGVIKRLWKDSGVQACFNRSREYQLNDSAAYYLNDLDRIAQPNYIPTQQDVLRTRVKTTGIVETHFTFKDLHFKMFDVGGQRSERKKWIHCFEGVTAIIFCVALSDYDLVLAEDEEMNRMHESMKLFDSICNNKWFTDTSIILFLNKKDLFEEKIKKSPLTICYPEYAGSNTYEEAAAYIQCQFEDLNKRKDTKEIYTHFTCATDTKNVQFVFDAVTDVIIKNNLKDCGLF

As for `Cc1ccccc1CN1C2=NCCN2C(=O)C2=C1CCN(Cc1ccccc1)C2`, in assay [1], the activity change, positive = activation was -40.7% [at 11.4 µM].
With `CC(=O)c1cc2c(cc1O)OC(C)(C)C=C2`, the result in [1] was inactive.
Regarding `Cc1ccc(N)cc1O`, the compound was called inactive in [2], in assay [3], in [4], in assay [5] and in assay [6]. Further, the Potency entry in assay [7] was “inactive”.
`Nc1nc2c(ncn2[C@@H]2O[C@H](CO)[C@@H](O)[C@H]2O)c(=O)[nH]1`: the Potency result in [7] was “inactive”.
`COc1ccc(C[C@H](N)C(=O)N[C@@H]2[C@H](O)[C@H](n3cnc4c(N(C)C)ncnc43)O[C@@H]2CO)cc1`: the result in [1] was inactive.
Take `COc1ccc2c(OC)c3ccoc3nc2c1OC`: the result in assay [8] and in assay [1] was inactive. The Potency in assay [7] is 12.6 µM (active); in [9] it was 10 µM (active).
`CC(=O)O[C@@H]1CC(C)=C2[C@H]1[C@H](C)CC[C@H]2/C=C(\C)C(=O)O`: the compound was called inactive in assay [2], in [3], in [4], in assay [5] and in assay [6]. Besides, in assay [7], the Potency entry is “inactive”.
Consider `CC(=O)O[C@H]1C(=O)[C@@]2(C)[C@H]([C@H](OC(=O)c3ccccc3)[C@]3(O)C[C@H](OC(=O)[C@H](O)[C@@H](NC(=O)c4ccccc4)c4ccccc4)C(C)=C1C3(C)C)[C@]1(OC(C)=O)CO[C@@H]1C[C@@H]2O`, for which the call in assay [10] was inactive.
Regarding `Nc1ccccc1N`, the call in assay [2], in assay [3], in [4], in [5] and in assay [6] was inactive.
Regarding `CC(C)C(N)C(=O)OCCOCn1cnc2c(=O)[nH]c(N)nc21` (configuration not stated), the Potency entry in assay [7] was “inactive”.

Values taken from PubChem BioAssay (NCATS).
